Measurements from PubChem BioAssay AID1159580 (chemical genetic matrix, 2015).
Several values for one entry are separate records, joined by “and”; a condition that tells them apart may be missing. Equal values may be shown once. Among all 5,500 compounds or so, about 2,000 (36%) were called active. Not shown: some 18% with an inconclusive outcome. Rule as the data show it: active = normalized growth mostly below about 0.91 (no sharp cut-off); inconclusive = no clear call, values can overlap the other calls; inactive = mostly above about 0.92. The list shows a part of the results.

Test: chemical genetic growth profiling, strain panel (AID 1159580);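 also: tested at 20 µM; growth read once vehicle control cultures reached saturation at 30 °C; 1 = growth at the plate median or of vehicle wells; lower values mean less growth of the strain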
Settings: S. cerevisiae deletion strains, growth OD

Measured: normalized growth

Cc1nc2ccccn2c(=O)c1CCN1CCC(C(=O)c2ccc(F)cc2)CC1
inactive: locus YAL013W, strain DEP1, active compounds read low 1.02 and 1.01 | locus YAL021C, strain ccr4, active compounds read low 1 | locus YAL026C, strain drs2, active compounds read low 1 | locus YAL030W, strain snc1, active compounds read low 0.999 | locus YAL040C, strain CLN3, active compounds read low 0.993 | locus YBL061C, strain skt5, active compounds read low 0.983 | locus YBR009C, strain hhf1, active compounds read low 0.987 | locus YBR021W, strain FUR4, active compounds read low 0.981 | locus YBR023C, strain chs3, active compounds read low 0.986 | locus YBR171W, strain sec66, active compounds read low 0.981 | locus YBR229C, strain ROT2, active compounds read low 1.02 | locus YBR231C, strain swc5, active compounds read low 0.984 | locus YBR279W, strain paf1, active compounds read low 0.977 | locus YCL011C, strain gbp2, active compounds read low 0.997 | locus YCL016C, strain dcc1, active compounds read low 0.989 | locus YCL029C, strain bik1, active compounds read low 0.999 | locus YCL061C, strain MRC1 (second series), active compounds read low 1.01 | locus YCL061C, strain MRC1, active compounds read low 1.02 | locus YCL069W, strain vba3, active compounds read low 1 | locus YCR088W, strain abp1, active compounds read low 0.982 | locus YDL005C, strain med2, active compounds read low 0.973 | locus YDL035C, strain GPR1, active compounds read low 1.02 | locus YDL040C, strain nat1, active compounds read low 1 | locus YDL074C, strain BRE1, active compounds read low 1.07 | locus YDL101C, strain DUN1, active compounds read low 1.04 | locus YDL134C, strain PPH21, active compounds read low 1.02 | locus YDL185W, strain tfp1, active compounds read low 0.992 | locus YDL192W, strain arf1, active compounds read low 0.997 | locus YDR001C, strain nth1, active compounds read low 0.986 | locus YDR069C, strain doa4, active compounds read low 0.972 | locus YDR101C, strain arx1, active compounds read low 0.979 | locus YDR137W, strain rgp1, active compounds read low 0.976 | locus YDR150W, strain NUM1, active compounds read low 1.03 and 1 | locus YDR159W, strain sac3, active compounds read low 0.977 | locus YDR162C, strain NBP2, active compounds read low 1.05 | locus YDR195W, strain ref2 0.996 | locus YDR297W, strain sur2, active compounds read low 0.98 | locus YDR318W, strain mcm21, active compounds read low 0.983 | locus YDR334W, strain swr1, active compounds read low 0.982 | locus YDR335W, strain msn5, active compounds read low 0.984 | locus YDR363W, strain ESC2, active compounds read low 1.01 | locus YDR388W, active compounds read low 0.995 | locus YDR392W, strain spt3, active compounds read low 0.988 | locus YDR502C, strain sam2, active compounds read low 1.01 | locus YEL003W, strain gim4, active compounds read low 0.997 | locus YEL037C, strain rad23, active compounds read low 0.984 | locus YEL061C, strain CIN8 (second series), active compounds read low 0.994 | locus YEL061C, strain CIN8, active compounds read low 1.01 | locus YER002W, strain NOP16, active compounds read low 0.983 | locus YER015W, strain faa2, active compounds read low 0.997 | locus YER016W, strain bim1, active compounds read low 0.985 | locus YER110C, active compounds read low 0.991 | locus YER111C, strain swi4, active compounds read low 0.973 | locus YER155C, strain BEM2 (second series), active compounds read low 1 | locus YER155C, strain BEM2, active compounds read low 1.02 | locus YER167W, strain BCK2, active compounds read low 1.01 | locus YFR010W, strain ubp6, active compounds read low 0.989 | locus YGL078C, strain dbp3, active compounds read low 0.999 | locus YGL086W, strain mad1, active compounds read low 0.996 | locus YGL167C, strain pmr1, active compounds read low 0.983 | locus YGL173C, strain kem1, active compounds read low 0.992 | locus YGL227W, strain vid30, active compounds read low 1 | locus YGL240W, strain doc1, active compounds read low 1.01 | locus YGL248W, strain PDE1, active compounds read low 1.02 | locus YGL253W, strain hxk2, active compounds read low 0.996 | locus YGR078C, strain PAC10, active compounds read low 1.04 and 1.02 | locus YGR135W, strain pre9, active compounds read low 1 | locus YGR229C, strain SMI1, active compounds read low 1.04 | locus YGR252W, strain gcn5, active compounds read low 0.945 | locus YHR013C, strain ard1, active compounds read low 0.97 | locus YHR027C, strain rpn1, active compounds read low 0.985 | locus YHR030C, strain SLT2, active compounds read low 1.02 | locus YHR079C, strain IRE1 (second series), active compounds read low 0.985 | locus YHR079C, strain IRE1, active compounds read low 1.05 | locus YHR094C, strain hxt1, active compounds read low 0.998 | locus YHR129C, strain ARP1, active compounds read low 1.02 | locus YHR142W, strain chs7, active compounds read low 0.968 | locus YHR200W, strain rpn10, active compounds read low 0.998 | locus YIL066C, strain RNR3, active compounds read low 1.03 | locus YIL073C, strain SPO22, active compounds read low 0.973 | locus YIL125W, strain kgd1, active compounds read low 1 | locus YIR030C, strain dcg1, active compounds read low 1 | locus YJL092W, strain hpr5, active compounds read low 0.987 | locus YJL095W, strain BCK1 (second series), active compounds read low 0.986 | locus YJL095W, strain BCK1, active compounds read low 1.04 and 1.01 | locus YJL115W, strain asf1, active compounds read low 0.991 | locus YJL129C, strain trk1, active compounds read low 0.987 | locus YJL134W, strain LCB3, active compounds read low 1.02 | locus YJL154C, strain vps35, active compounds read low 0.987 | locus YJL164C, strain tpk1, active compounds read low 0.993 | locus YJL166W, strain qcr8, active compounds read low 0.996 | locus YJL168C, strain set2, active compounds read low 0.99 | locus YJL187C, strain SWE1 (second series), active compounds read low 1.03 | locus YJR043C, strain POL32, active compounds read low 1 | locus YJR066W, strain TOR1, active compounds read low 0.993
